# Assay results taken from PubChem BioAssay (NCATS).
# Results filed as inconclusive are left out. A call without a number means that no potency is given here. A number with no mark means an inactive call. The source made the active and inactive calls. Calls come from the whole dose curve; as a rule, active = well fitted inhibition curve with a large enough effect; inconclusive = small, poorly fitted or top-dose-only effect; inactive = flat fitted curve, though single readings scatter.
# Test: P-glycoprotein substrates identified in KB-8-5-11 adenocarcinoma cell line, qHTS therapeutic library screen (AID 1346987); note: nearly all actives have a fitted effect of over 65% in size
# Conditions: KB-8-5-11 (P-gp overexpressing) viability, CellTiter-Glo, 72 h; series mostly up to 44.5 µM
# In short: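 KB-8-5-11, a colchicine-selected P-gp-overexpressing KB-3-1 subline, was grown without colchicine for the assay. Cells were seeded at 500 cells/well, dosed in concentration-response and incubated 72 h at 37 degree C, 5% CO2. Viability was read by CellTiter-Glo luminescence.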
Compound,Potency,"activity change, negative = cytotoxicity",outcome
C=C1C[C@]23C[C@H]1CC[C@H]2[C@]1(C)CC[C@H](O)[C@@](C)(C(=O)O)[C@H]1[C@@H]3C(=O)O,inactive,,
CC(/C=C/C=C(\C)C(=O)O[C@@H]1O[C@H](CO[C@@H]2O[C@H](CO)[C@@H](O)[C@H](O)[C@H]2O)[C@@H](O)[C@H](O)[C@H]1O)=C\C=C\C=C(C)\C=C\C=C(/C)C(=O)O[C@@H]1C[C@](O)(C(=O)O)C[C@@H](O)[C@H]1OC(=O)/C=C/c1ccc(O)c(O)c1,,3.01% [at 9.29 µM],
Cc1cc(O[C@@H]2O[C@H](COC(=O)CC(=O)O)[C@@H](O)[C@H](O)[C@H]2O)c(C(C)C)cc1O,inactive,,
COc1c(O)cc2c(c1O)C(=O)O[C@H](C)[C@H]2O,inactive,,
CC(=O)O[C@@H]1C(=O)C(C)=C(CCC(C)CC(=O)O)[C@@]2(C)CCCC(C)(C)C12 (stereo partly specified),inactive,,
CC(=O)OCC1OC(O[C@H]2CC[C@]34C[C@]35CC(O)[C@]3(C)[C@@H]([C@H](C)CC/C=C(\C)C(=O)O)C(O)C[C@@]3(C)C5CC[C@H]4C2(C)C)C(O)C(O)C1OC1OCC(O)C(O)C1O (stereo partly specified),,,inactive [at 9.29 µM]
